Measured values taken from PubChem BioAssay (NCATS).
Inconclusive results are not listed. The source made the active and inactive calls. Unless noted, the call rests on the fitted dose curve; in most records, active means well fitted curve in the direction sought with a large enough effect; inconclusive means small, poorly fitted or top-dose-only effect, or another doubt; inactive means no such curve, though single readings can be large; an effect the other way counts as inactive or inconclusive.

Legend:
[1] = qHTS for differential inhibitors of proliferation of Plasmodium falciparum line Dd2 (AID 1882); details: Potency: Plasmodium falciparum Dd2 proliferation inhibition; further: series mostly up to about 29 µM; nearly all actives have a fitted effect of over 65% in size
How it was run: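 Dd2-infected erythrocytes (0.3% parasitemia, 2.5% hematocrit final) incubated with compound 72 h at 37 C, 5% CO2; lysed with saponin/Triton buffer containing SYBR Green I, incubated overnight in the dark, then read by fluorescence (485/535 nm). Normalized to 0.29 uM artemisinin and DMSO.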

[2] = qHTS for differential inhibitors of proliferation of Plasmodium falciparum line HB3 (AID 1886); details: Potency: Plasmodium falciparum HB3 proliferation inhibition;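 further: parasites grown with compound for 72 h before SYBR Green readout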
[3] = target: ATP-dependent DNA helicase Q1 (Homo sapiens) (UniProt P46063); test: qHTS Validation Assay for Inhibitors of RecQ-Like Dna Helicase 1 (RECQ1) (AID 2353)
How it was run: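 50 nM RECQ1T1 preincubated 15 min with compound in Tris pH 8.0 buffer with MgCl2, DTT, Tween-20 and 2.5 ug/ml poly(dI-dC); started with 200 nM TAMRA/BHQ-2 forked duplex and 2 mM ATP. Unwinding read as fluorescence (525/598 nm), two reads 2 h apart.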

[4] = Cytometric Cell-Based qHTS for Inhibitors of the mTORC1 Signaling Pathway in MEF (Tsc2-/-, p53-/-) Cells (AID 2660);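 further: percent of cells above a phospho-rpS6 to PI ratio cutoff in each well; series mostly up to about 38 µM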
How it was run: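 Immunofluorescence qHTS of rpS6 Ser235/236 phosphorylation: MEFs (Tsc2-/-, p53-/-) treated 24 h, 37 C, in DMEM + 10% FBS. Alexa-488 signal normalized to PI count, referenced to rapamycin (7.5 nM) and DMSO; PI cell number recorded for viability.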

[5] = High Content Imaging Cell-Based qHTS for Inhibitors of the mTORC1 Signaling Pathway in MEF (Tsc2-/-, p53-/-) Cells (AID 2666);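 further: percent of cells scored positive for phospho-rpS6 Ser235/236 immunostaining by imaging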
How it was run: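 Phospho-rpS6 (Ser235/236) immunofluorescence, normalized and scored as % positive cells using rapamycin and DMSO controls, was read in empty-vector Tsc2-/-, p53-/- MEFs after 24 h compound exposure at 37 C; propidium iodide counted cells.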

[6] = High Content Imaging Cell-Based qHTS for Inhibitors of the mTORC1 Signaling Pathway in MEF Cells (AID 2667);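 further: Tsc2-/- p53-/- MEFs stably re-expressing wild-type Tsc2 exposed 24 h; series mostly up to about 38 µM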
How it was run: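 WT MEFs (Tsc2-/-, p53-/- re-expressing Tsc2), in DMEM + 10% FBS, were treated with compound for 24 h at 37 C. Cells were then fixed and stained for phospho-rpS6 Ser235/236 with propidium iodide as cell count. Values are % positive cells, with thresholds set against rapamycin-treated cells.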

[7] = Cytometry Cell-Based qHTS for Inhibitors of the mTORC1 Signaling Pathway in MEF cells (AID 2668);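 further: Tsc2-/- p53-/- mouse embryonic fibroblasts stably re-expressing wild-type Tsc2; percent cells positive for phospho-rpS6 Ser235/236 relative to propidium iodide stain; series mostly up to about 38 µM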
How it was run: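 MEFs (Tsc2-/-, p53-/- stably expressing WT Tsc2) treated 24 h at 37 degree Celsius, fixed, stained with Alexa-488 anti-phospho-rpS6 Ser235/236 and propidium iodide; Acumen laser scanning. Reported as % positive cells, phospho-S6 normalized to PI.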

[8] = Validation screen for small molecules that induce DNA re-replication in MCF 10A normal breast cells (AID 463097); further: nearly all actives have a fitted effect of over 60% in size
How it was run: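 MCF 10A cells exposed to compound 48 hr at 37 C, 5% CO2, then Hoechst-stained 40 min. Laser-scanning imaging of nuclear DNA content (405 nm ex, 500-530 nm em); re-replication scored as rise in nuclei with elevated fluorescence intensity.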

[9] = target: Ubiquitin carboxyl-terminal hydrolase 2 (Homo sapiens) (UniProt O75604); test: qHTS Validation Assay for Inhibitors of Ubiquitin-specific Protease USP2a Using CHOP2 as the Reporter (AID 463106)
How it was run: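 USP2 core (10 nM final) was preincubated with compound 30 min at RT in pH 8.0 Tris/CaCl2/beta-ME/CHAPS buffer. Ub-CHOP2 and reporter substrate (25 nM final each) were then added, with fluorescence (Ex 485/Em 531) read after 60 min. Data were normalized to NEM full inhibition and fitted to concentration-response curves.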

[10] = target: DNA polymerase III PolC-type (Bacillus subtilis (strain 168)) (UniProt P13267); test: qHTS Validation Assay for the Inhibitors of DNA Replication in Gram-Positive Bacteria (AID 485295);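 further: PicoGreen fluorescence of double-stranded DNA made on primed circular M13 template; series mostly up to about 57 µM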
How it was run: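 Reconstituted B. subtilis Pol III holoenzyme (PolC, beta clamp, SSB, primase) preincubated with compound, then M13Gori single-stranded circular template with dNTPs/NTPs added; room temperature reaction. Stopped with EDTA/PicoGreen; dsDNA fluorescence read, EDTA as full-inhibition control.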

[11] = target: Tumor susceptibility gene 101 protein (Homo sapiens) (UniProt Q99816); test: qHTS Validation Assay for Iinhibitors of HIV-1 Budding by Blocking the Interaction of PTAP/TSG101 (AID 485342; calls by dose curve)
How it was run: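 Tsg101 binding domain (10 uM) with FITC-labeled PTAP peptide (50 nM) in HEPES pH 7.5 buffer, 20 min at r.t. with compounds. Binding measured by fluorescence polarization.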

[12] = qHTS Validation Assay to Find Inhibitors of Chronic Active B-Cell Receptor Signaling (AID 485345; active means well fitted curve in the direction sought with a large enough effect in the main read-out, with a control signal flat, not every such curve was filed as active)
How it was run: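 TMD8 ABC-DLBCL cells stably carrying doxycycline-inducible IkappaBalpha–green luciferase fusion plus unfused red luciferase; compounds 46 uM to 3 nM, 4 h at 37C with doxycycline. Corrected green/red luminescence ratio normalized to 10 uM MG-132 and basal cell wells; curves fitted.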

[13] = target: Beta-2 adrenergic receptor (Homo sapiens) (UniProt P07550); test: qHTS validation assay of beta-arrestin-biased ligands of beta2-adrenergic receptor (AID 485366)
How it was run: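 Arrestin-recruitment (Tango) reporter: ligand-bound beta2-AR recruits beta-arrestin, releasing tTA, which upregulates luciferase. Titrations of up to 46 microM incubated 18 hr at 37 degrees C before luminescent readout.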

[14] = qHTS for differential inhibitors of proliferation of Plasmodium falciparum line W2 (AID 1883); details: Potency: Plasmodium falciparum W2 proliferation inhibition;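 further: parasites grown with compound for 72 h before lysis and staining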
[15] = qHTS Assay for Modulators of Human Peripheral Myelin Protein 22 (PMP22) Expression/Activity (AID 1967; active means well fitted curve in the direction sought with a large enough effect in the signal ratio; the % refers to the signal ratio)
How it was run: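 Mouse MSC80 Schwann cells carrying Pmp22 promoter–green click beetle luciferase plus EF-alpha–red luciferase control, dosed 24 h at 37 °C. Dual-filter luminescence, overlap-corrected; %Activity from green/red ratio normalised to untreated cells, concentration-response curves fitted.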

[16] = target: Ferritin light chain (Equus caballus) (UniProt P02791); test: qHTS Validation Assay for Identification of Novel General Anesthetics (AID 2323); further: series mostly up to about 77 µM
How it was run: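 Horse-spleen apoferritin (10 uM) in PBS with 50% saturated 1-aminoanthracene; compounds pin-transferred, 10 min at room temperature. Fluorescence read at 380/535 nm, normalized to free 1-AMA and 1-AMA/apoferritin values; four-parameter Hill fit.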

[17] = target: RecQ-like DNA helicase BLM (Homo sapiens) (UniProt P54132); test: qHTS Validation Assay for Inhibitors of Bloom's syndrome helicase (BLM) (AID 2364)
How it was run: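 50 nM BLM preincubated 15 min at room temperature with compound in pH 8.0 Tris buffer containing 2.5 ug/ml poly(dI-dC); started with 200 nM TAMRA/BHQ-2 forked duplex and 2 mM ATP (final). Unwinding read as TAMRA fluorescence increase, two reads 2 h apart.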

Measured: Potency

Ferritin light chain (Equus caballus), sequence (P02791 2-175 limits assumed): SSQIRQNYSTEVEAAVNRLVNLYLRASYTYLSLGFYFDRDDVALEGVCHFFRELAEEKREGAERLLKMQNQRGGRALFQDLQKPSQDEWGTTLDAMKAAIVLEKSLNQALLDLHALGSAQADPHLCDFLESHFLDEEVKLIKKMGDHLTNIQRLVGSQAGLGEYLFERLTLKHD
DNA polymerase III PolC-type (Bacillus subtilis (strain 168)), sequence (P13267 whole entry, looked up): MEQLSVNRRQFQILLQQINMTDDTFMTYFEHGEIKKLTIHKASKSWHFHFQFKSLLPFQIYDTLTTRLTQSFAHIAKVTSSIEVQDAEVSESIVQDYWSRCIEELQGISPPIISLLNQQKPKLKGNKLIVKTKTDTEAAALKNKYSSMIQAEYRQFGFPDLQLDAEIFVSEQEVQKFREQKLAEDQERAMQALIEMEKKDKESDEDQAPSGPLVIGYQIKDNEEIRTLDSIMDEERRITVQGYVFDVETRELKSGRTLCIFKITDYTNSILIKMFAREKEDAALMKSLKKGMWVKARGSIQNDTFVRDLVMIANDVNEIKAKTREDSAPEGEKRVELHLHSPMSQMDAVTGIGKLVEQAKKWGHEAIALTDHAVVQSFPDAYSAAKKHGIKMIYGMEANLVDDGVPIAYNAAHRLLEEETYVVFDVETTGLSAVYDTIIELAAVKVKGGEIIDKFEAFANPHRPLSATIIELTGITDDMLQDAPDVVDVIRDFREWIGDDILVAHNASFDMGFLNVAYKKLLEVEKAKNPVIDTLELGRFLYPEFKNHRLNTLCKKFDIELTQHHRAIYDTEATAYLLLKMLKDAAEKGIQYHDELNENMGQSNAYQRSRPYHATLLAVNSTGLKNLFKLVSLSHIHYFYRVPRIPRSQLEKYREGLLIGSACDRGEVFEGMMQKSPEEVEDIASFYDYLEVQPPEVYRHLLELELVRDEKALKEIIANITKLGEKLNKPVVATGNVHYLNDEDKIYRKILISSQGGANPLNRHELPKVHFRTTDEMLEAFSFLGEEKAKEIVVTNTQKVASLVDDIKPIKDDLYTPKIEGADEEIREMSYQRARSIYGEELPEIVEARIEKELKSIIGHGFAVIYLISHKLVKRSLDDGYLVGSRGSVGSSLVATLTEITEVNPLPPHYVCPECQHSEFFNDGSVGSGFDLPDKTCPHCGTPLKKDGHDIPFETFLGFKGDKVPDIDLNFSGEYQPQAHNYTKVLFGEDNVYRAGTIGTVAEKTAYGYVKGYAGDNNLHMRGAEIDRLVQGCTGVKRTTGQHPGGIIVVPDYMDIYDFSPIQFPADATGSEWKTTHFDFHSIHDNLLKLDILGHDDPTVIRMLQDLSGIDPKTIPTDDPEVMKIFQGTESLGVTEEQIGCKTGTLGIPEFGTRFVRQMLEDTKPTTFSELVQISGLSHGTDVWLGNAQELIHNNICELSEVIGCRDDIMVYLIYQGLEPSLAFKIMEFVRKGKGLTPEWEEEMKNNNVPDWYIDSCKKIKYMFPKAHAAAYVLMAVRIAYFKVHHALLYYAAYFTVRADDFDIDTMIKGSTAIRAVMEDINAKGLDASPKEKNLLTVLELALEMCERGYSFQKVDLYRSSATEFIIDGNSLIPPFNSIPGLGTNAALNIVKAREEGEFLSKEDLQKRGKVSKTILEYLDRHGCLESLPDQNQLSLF
Tumor susceptibility gene 101 protein (Homo sapiens), sequence (Q99816 whole entry, looked up, the tested form may be a part): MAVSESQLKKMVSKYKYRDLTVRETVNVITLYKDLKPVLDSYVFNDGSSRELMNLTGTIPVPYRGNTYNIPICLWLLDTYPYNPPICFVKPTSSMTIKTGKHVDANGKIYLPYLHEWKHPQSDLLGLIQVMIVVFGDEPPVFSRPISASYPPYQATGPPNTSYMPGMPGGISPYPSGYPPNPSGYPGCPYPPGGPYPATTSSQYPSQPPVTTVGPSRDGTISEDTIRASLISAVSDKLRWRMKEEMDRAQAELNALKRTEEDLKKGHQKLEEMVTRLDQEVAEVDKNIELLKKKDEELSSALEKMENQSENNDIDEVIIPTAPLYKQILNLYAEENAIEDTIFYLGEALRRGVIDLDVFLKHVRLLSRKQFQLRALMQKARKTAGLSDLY
ATP-dependent DNA helicase Q1 (Homo sapiens), sequence (P46063 whole entry, looked up): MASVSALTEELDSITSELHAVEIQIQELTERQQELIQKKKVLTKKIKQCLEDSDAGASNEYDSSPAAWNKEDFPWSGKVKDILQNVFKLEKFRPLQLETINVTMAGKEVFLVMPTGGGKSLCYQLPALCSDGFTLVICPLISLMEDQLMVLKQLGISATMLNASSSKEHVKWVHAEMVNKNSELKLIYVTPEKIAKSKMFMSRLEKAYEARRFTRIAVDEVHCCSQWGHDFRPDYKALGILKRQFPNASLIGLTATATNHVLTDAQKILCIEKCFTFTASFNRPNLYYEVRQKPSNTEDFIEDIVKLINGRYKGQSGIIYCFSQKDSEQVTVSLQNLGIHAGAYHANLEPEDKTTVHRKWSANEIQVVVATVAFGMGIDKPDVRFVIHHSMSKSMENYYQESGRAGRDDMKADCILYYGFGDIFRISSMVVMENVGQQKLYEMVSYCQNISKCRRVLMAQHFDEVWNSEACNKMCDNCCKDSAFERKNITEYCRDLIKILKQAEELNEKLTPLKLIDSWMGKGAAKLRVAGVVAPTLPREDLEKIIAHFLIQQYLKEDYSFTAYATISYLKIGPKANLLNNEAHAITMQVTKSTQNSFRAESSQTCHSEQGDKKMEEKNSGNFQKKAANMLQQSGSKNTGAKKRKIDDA
Beta-2 adrenergic receptor (Homo sapiens), sequence (P07550 whole entry, looked up): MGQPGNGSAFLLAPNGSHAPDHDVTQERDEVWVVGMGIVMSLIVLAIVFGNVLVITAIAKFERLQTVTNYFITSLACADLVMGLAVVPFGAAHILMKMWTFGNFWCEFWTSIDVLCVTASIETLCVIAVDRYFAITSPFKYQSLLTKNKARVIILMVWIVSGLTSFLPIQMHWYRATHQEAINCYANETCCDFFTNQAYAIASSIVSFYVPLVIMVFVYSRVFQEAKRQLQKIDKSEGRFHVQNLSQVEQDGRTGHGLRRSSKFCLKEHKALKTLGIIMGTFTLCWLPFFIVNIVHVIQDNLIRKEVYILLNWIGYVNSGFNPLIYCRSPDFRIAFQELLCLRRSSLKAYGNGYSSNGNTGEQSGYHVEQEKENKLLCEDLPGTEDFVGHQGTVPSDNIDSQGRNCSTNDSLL
Ubiquitin carboxyl-terminal hydrolase 2 (Homo sapiens), sequence (O75604 whole entry, looked up): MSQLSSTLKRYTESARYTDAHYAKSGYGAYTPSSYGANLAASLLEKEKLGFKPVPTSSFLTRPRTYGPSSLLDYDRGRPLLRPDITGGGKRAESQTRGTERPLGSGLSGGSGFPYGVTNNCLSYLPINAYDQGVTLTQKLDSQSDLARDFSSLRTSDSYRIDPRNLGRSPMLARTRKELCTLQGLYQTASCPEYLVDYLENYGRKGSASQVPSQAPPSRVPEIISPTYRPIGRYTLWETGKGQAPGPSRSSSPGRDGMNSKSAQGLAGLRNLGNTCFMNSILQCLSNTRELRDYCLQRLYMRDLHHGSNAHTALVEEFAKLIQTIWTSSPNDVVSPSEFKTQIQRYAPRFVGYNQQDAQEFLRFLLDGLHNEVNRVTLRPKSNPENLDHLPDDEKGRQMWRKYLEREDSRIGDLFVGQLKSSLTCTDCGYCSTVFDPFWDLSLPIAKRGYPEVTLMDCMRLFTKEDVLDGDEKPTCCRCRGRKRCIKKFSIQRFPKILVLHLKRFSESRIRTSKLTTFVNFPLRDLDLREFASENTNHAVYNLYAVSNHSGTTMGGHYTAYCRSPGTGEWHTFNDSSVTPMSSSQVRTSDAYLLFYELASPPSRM

COC1(C2=NCCN2)COc2ccccc2O1 (configuration not stated)
inactive: [1] | [2] | [3] | [4] | [5] | [6] | [7] | [8] | [9] | [10] | [11] | [12] | [13]

O=C(O)[C@H]1NCCC[C@H]1C(=O)O
inactive: [14] | [2] | [15] | [16] | [3] | [4] | [5] | [6] | [8] | [9] | [10] | [11] | [12] | [13]

Nc1ccc(N2C(=O)c3ccccc3C2=O)c(Cl)c1
inactive: [1] | [2] | [16] | [4] | [5] | [6] | [8] | [9] | [10] | [11] | [12] | [13]

O=C(O)Cc1c[nH]c2ccc(O)cc12
inactive: [1] | [16] | [3] | [4] | [5] | [6] | [7] | [8] | [9] | [10] | [11] | [13]

NC(N)=NC(N)=Nc1ccccc1
inactive: [1] | [15] | [16] | [3] | [4] | [5] | [6] | [7] | [8] | [9] | [10] | [11] | [12] | [13]

CCCCCCCCCCC/C=C\C(C)(C)/C=C\CCCC(=O)O
inactive: [1] | [2] | [4] | [5] | [6] | [7] | [10] | [11] | [12] | [13]

Nc1ncnc2c1ncn2C1CCCO1 (configuration not stated)
inactive: [1] | [2] | [16] | [4] | [5] | [6] | [7] | [8] | [9] | [10] | [11] | [13]

NCCCNCCCCNCCCN
inactive: [1] | [2] | [3] | [17] | [4] | [6] | [7] | [8] | [9] | [10] | [11] | [13]

OC[C@H]1O[C@@H](n2cnc3cncnc32)[C@H](O)[C@@H]1O
inactive: [1] | [16] | [3] | [4] | [5] | [6] | [7] | [8] | [9] | [10] | [12] | [13]

O=c1[nH]c(=O)c2nc3ccccc3nc2[nH]1
inactive: [1] | [2] | [16] | [4] | [5] | [6] | [7] | [8] | [9] | [10] | [12]
